PubChem BioAssay (NCATS)
“And” between values parts separate entries of the source, which are not always exact repeats. Equal entries are not always repeated. Records with an inconclusive call do not appear. The source made the active and inactive calls. Unless noted, the call rests on the fitted dose curve; in most records, active means well fitted curve in the direction sought with a large enough effect; inconclusive means small, poorly fitted or top-dose-only effect, or another doubt; inactive means no such curve, though single readings can be large; an effect the other way counts as inactive or inconclusive.

Tests used:
[1] = qHTS for small molecule inhibitors of Yes1 kinase: Counter Assay (AID 686950); settings: series mostly up to 76.9 µM;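 further: no kinase present so only ADP-Glo detection of a fixed ADP amount is tested; luminescence from ADP-Glo reporting ADP in a fixed ATP and ADP mixture; 0% = DMSO wells with ATP plus ADP and -100% = ATP-only wells without ADP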
Outline: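 No kinase present; 0.08 mM ATP + 0.02 mM ADP in 50 mM Tris pH 7.5, 10 mM MgCl2, 150 mM NaCl, 1 mM DTT; 20 min compound preincubation, 60 min RT, ADP-Glo luminescence, normalized to ATP/ADP (max) and ATP-only (min).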

[2] = biological target: Arylsulfatase A (Homo sapiens) (UniProt P15289); experiment: qHTS screen for enhancers of Arylsulfatase A (ASA1): LOPAC Validation Assay (AID 720538); settings: ASA enzyme activity, LOPAC qHTS enhancer assay; series mostly up to 57.5 µM
Outline: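 MLD patient fibroblasts (SV40, ASA-I179S), 1536-well; adhere 6 hrs; cpd 48h, 37 degree C, 5% CO2; pNCS 0.5mM final in lysis buffer, 14h RT; stop 1N NaOH final; fluor. Ex525/Em598.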

[3] = qHTS for compounds that reverse cellular toxicity of Amyloid beta (A-beta) peptide in yeast: LOPAC Validation Assay (AID 720559); settings: yeast expressing A-beta; series mostly up to 46.1 µM;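 further: plate controls were DMSO for no effect and equimolar ferric chloride plus clioquinol rescue for full effect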
Outline: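 Medium dispensed, compounds pinned, A-beta yeast suspension added; plates held at 30 C for 48 hr; absorbance measured at 600 nm to gauge growth; values scaled between DMSO and FeCl3/clioquinol (equimolar) controls.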

[4] = qHTS for Activators of Parkin Expression: LOPAC Validation Assay (NLuc Reporter) (AID 720572); settings: Parkin promoter NanoLuc reporter cells, luminescence; series mostly up to 46.1 µM
Outline: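 NLuc signal, read 10 min after reagent and following a prior FLuc read, is normalized to DMSO (0) and positive controls (100%). Cells: neuronal Parkin-promoter coincidence reporter line; compounds tested 7-point, 24 h, 37 C, 5% CO2.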

[5] = qHTS for Activators of Parkin Expression: LOPAC Validation Assay (FLuc Reporter) (AID 720573); settings: Cell line, PRKN promoter firefly luciferase reporter, vehicle wells = 0, positive control = 100%; series mostly up to 46.1 µM
Outline: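 Cells seeded, 24 h; compounds pinned, 7-pt dose response; 24 h at 37 C/5% CO2; volume reduced; FLuc reagent 10 min RT; luminescence read. Normalization: DMSO = 0, positive control = 100%.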

[6] = biological target: T1, Hexokinase-4 (Homo sapiens) + Glucokinase regulatory protein (Homo sapiens) (UniProt P35557+Q14397); experiment: qHTS assay for inhibitors of recombinant human GCK-GKRP interaction: Diaphorase-coupled assay (AID 743205); settings: G6PDH/diaphorase resorufin fluorescence; series mostly up to 57.5 µM
Outline: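 25 mM Hepes pH 7.6, 5 mM glucose, 0.4 mM ATP, 4 U/ml G6PDH; 10 nM each GST-GCK/FLAG-GKRP. Kinetic fluorescence read, 1/min × 30 min. Normalized: DMSO ± enzyme = max/min.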

[7] = biological target: T1, Hexokinase-4 (Homo sapiens) + Glucokinase regulatory protein (Homo sapiens); experiment: qHTS assay for inhibitors of recombinant human GCK-GKRP interaction: ADP-Glo assay (AID 743206); settings: ADP-Glo luminescence, 60 min, 0% = vehicle-only wells with enzyme present; series mostly up to 76.9 µM;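 further: plate controls were DMSO plus enzyme for no effect and no enzyme for full effect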
Outline: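 Pin-transferred compounds meet a 15 nM GST-GCK/15 nM FLAG-GKRP/2 uM S6P mix (dispense concentrations). ATP is then added to 0.4 mM final with 5 mM glucose, and the reaction runs 60 min at room temperature. ADP is quantified luminescently.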

[8] = qHTS assay for small molecule agonists of the antioxidant response element (ARE) signaling pathway measured by Nrf2-dependant transcriptional activity (AID 720636; active means well fitted curve in the direction sought with a large enough effect in the repeat runs; an effect the other way counts as inactive or inconclusive;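 further: HepG2 cells with an ARE-driven luciferase reporter; % of control where 0% means no effect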); settings: ARE-luc HepG2, Nrf2 luciferase reporter, 16 h; series mostly up to 92.4 µM
Outline: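 ONE-Glo luminescence, read 30 min after reagent addition at room temperature, reflected ARE reporter activity in HepG2 cells that had been incubated with compound for 16 hr at 37 C in 1% dialyzed FBS.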

[9] = qHTS assay for small molecule agonists of the antioxidant response element (ARE) signaling pathway measured by Nrf2-dependant transcriptional activity - cell viability counter screen (AID 720653; active means well fitted curve in the direction sought with a large enough effect in the repeat runs; an effect the other way counts as inactive or inconclusive; further: on the % scale 0 is the no-effect control and ±100 the full control effect); settings: ARE-bla HepG2 viability, CellTiter-Glo ATP luminescence, 16 h; hits give low values
Outline: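 ARE-bla HepG2 cells treated with compounds for 16 h at 37C; this counter screen measures viability as intracellular ATP by CellTiter-Glo luminescence after 30 min at room temperature.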

[10] = qHTS assay for small molecule antagonists of the retinoid-related orphan receptor gamma (ROR-gamma) signaling pathway - cell viability counter screen (AID 720652; active means well fitted curve in the direction sought with a large enough effect in the repeat runs; an effect the other way counts as inactive or inconclusive;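 further: CHO reporter cells with doxycycline-induced ROR-gamma expression; compound exposure lasted 16 hr before ATP read; on the % scale 0 is the no-effect control and ±100 the full control effect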); settings: RORgamma reporter cell line viability counter screen; series mostly up to 92.2 µM
Outline: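 Cytotoxicity counter screen: intracellular ATP (CellTiter-Glo luminescence) measured in the doxycycline-induced CHO RORE-luciferase reporter line after 16 hr compound exposure at 37 C, 5% CO2.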

T1 sequence (P35557 whole entry, looked up): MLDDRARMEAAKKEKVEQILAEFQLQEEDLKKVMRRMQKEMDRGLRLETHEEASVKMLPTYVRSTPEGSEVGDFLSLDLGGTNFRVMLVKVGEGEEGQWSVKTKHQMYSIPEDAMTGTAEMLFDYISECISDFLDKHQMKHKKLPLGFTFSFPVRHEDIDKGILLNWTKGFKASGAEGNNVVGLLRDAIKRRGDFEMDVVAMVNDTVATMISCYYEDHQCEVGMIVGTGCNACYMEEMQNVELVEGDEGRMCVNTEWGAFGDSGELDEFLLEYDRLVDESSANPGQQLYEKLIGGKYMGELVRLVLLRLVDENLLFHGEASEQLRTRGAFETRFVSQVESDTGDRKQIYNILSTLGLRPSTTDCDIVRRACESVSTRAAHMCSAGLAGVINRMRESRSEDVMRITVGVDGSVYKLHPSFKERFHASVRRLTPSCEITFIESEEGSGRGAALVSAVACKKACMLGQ
T1 sequence (Q14397 whole entry, looked up): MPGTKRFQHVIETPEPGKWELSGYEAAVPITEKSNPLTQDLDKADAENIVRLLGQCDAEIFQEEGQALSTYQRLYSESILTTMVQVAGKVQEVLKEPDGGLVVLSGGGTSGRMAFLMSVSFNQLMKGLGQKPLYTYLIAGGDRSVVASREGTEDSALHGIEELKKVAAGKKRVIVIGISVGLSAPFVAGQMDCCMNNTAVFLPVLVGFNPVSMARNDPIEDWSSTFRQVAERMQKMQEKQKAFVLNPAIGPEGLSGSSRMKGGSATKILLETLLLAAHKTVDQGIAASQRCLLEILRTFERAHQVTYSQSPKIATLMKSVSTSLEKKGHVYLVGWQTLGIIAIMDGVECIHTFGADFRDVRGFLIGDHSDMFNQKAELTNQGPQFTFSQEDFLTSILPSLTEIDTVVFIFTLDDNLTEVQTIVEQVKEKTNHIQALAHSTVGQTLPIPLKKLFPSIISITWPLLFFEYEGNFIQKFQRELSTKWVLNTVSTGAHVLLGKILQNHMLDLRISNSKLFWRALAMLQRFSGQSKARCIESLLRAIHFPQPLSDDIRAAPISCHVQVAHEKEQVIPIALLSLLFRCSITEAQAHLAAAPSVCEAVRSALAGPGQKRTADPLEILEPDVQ
Sequence of Arylsulfatase A (Homo sapiens) (P15289 whole entry, looked up): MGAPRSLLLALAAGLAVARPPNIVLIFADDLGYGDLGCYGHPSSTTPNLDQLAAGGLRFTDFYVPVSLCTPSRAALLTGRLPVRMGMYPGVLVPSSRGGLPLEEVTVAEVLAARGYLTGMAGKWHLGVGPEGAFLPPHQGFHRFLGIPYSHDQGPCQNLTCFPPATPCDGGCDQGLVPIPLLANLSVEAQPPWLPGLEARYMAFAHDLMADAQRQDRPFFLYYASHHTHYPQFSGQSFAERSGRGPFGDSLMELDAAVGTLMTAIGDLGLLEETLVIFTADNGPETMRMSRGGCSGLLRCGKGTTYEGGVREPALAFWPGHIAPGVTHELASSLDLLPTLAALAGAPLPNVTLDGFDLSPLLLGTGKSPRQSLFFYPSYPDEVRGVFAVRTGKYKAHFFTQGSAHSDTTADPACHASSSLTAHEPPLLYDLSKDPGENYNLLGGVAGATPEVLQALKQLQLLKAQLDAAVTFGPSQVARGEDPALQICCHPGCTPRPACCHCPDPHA

O=C(Nc1ccc(F)c(C(F)(F)F)c1)Nc1nnc(-c2ccncc2)s1
inactive: outcome [1]

CC(C)(C)NCC(O)c1ccc(O)c(CO)c1 (stereo not given)
inactive: outcome [2] inactive; inhibitor; fitted 8.4921 uM | outcome [3] | Potency [4] | outcome [5]

Cc1cc2c(C(C)C)c(O)c(O)c(C=O)c2c(O)c1-c1c(C)cc2c(C(C)C)c(O)c(O)c(C=O)c2c1O
inactive: outcome [1] | outcome [3] | Potency [4] | outcome [6]

Clc1ccc(Nc2nnc(Cc3ccncc3)c3ccccc23)cc1
inactive: outcome [1]

CN1CCN(CCCN2c3ccccc3Sc3ccc(C(F)(F)F)cc32)CC1
inactive: outcome [2] | outcome [3] | Potency [4] | outcome [5] | outcome [6] | outcome [7]

Cc1ccccc1C(OCCN(C)C)c1ccccc1 (stereo not given)
inactive: outcome [2] | outcome [3] | Potency [4] | outcome [5] | outcome [8] | max response [9] -8.13% | outcome [6] | outcome [7]

NS(=O)(=O)c1cc2c(cc1Cl)NC=NS2(=O)=O
inactive: outcome [3] | Potency [4] | outcome [5] | outcome [8] | outcome [10] | max response [9] -14.4% | outcome [6] | outcome [7]

O=NN(CCCl)C(=O)NCCCl
inactive: outcome [3] | Potency [4] | outcome [5] | outcome [8] | max response [9] -0.208% | outcome [6] | outcome [7]

c1ccc([C@H]2CN3CCSC3=N2)cc1
inactive: outcome [2] | outcome [3] | Potency [4] | outcome [5] | outcome [6] | outcome [7]

N[C@@H]1CONC1=O
inactive: outcome [2] | outcome [6] | outcome [7]

CCOC(=O)C1=C[C@]2(CC)CCCN3CCc4c(n1c1ccccc41)[C@@H]32
inactive: outcome [2] | outcome [3] | Potency [4] | outcome [5] | outcome [6] | outcome [7]

Oc1ccc(C2CNCCc3c2cc(O)c(O)c3Cl)cc1 (stereo not given)
inactive: outcome [6] | outcome [7]

CCN(CC)CCCC(C)Nc1ccnc2cc(Cl)ccc12 (stereo not given)
inactive: outcome [2] | outcome [3] | Potency [4] | outcome [5] | outcome [6] | outcome [7]

CCOC(=O)N1CCC(=C2c3ccc(Cl)cc3CCc3cccnc32)CC1
inactive: outcome [3] | Potency [4] | outcome [5] | outcome [6] | outcome [7]

CCn1cc(C(=O)O)c(=O)c2cc(F)c(N3CCNC(C)C3)c(F)c21 (stereo not given)
inactive: outcome [2] | outcome [3] | Potency [4] | outcome [5] | outcome [6] | outcome [7]

Cc1ccc(N(CC2=NCCN2)c2cccc(O)c2)cc1
inactive: outcome [3] | Potency [4] | outcome [5] | outcome [6] | outcome [7]

CC(C)NCC(O)COc1ccc(COCCOC(C)C)cc1 (stereo not given)
inactive: outcome [2] inactive; inhibitor; fitted 0.3793 uM | outcome [3] | Potency [4] | outcome [5] | outcome [6] | outcome [7]

NCCc1ccc(O)c(O)c1
inactive: outcome [3] | Potency [4] | outcome [5] | outcome [6] | outcome [7]

NCCCC(N)(C(=O)O)C(F)F (stereo not given)
inactive: outcome [2] | outcome [3] | Potency [4] | outcome [5] | outcome [6] | outcome [7]

NNCCc1ccccc1
inactive: outcome [2] | outcome [3] | Potency [4] | outcome [5] | outcome [6] | outcome [7]

C1COC(NC(C2CC2)C2CC2)=N1
inactive: outcome [3] | Potency [4] | outcome [5] | outcome [6] | outcome [7]

O=C1CCc2cc(OCCCCc3nnnn3C3CCCCC3)ccc2N1
inactive: outcome [2] | outcome [3] | Potency [4] | outcome [5] | outcome [6] | outcome [7]

CCCCNc1cc(C(=O)O)cc(S(N)(=O)=O)c1Oc1ccccc1
inactive: outcome [2] | outcome [3] | Potency [4] | outcome [5] | outcome [6] | outcome [7]

Nc1nc2c(ncn2COCCO)c(=O)[nH]1
inactive: outcome [2] | outcome [3] | outcome [6] | outcome [7]

CCCC(CCC)C(=O)O
inactive: outcome [2] | outcome [3] | outcome [8] | outcome [10] | max response [9] -3.17% and -14.3% and -4.27%

Cc1cnc(NC(=O)C2=C(O)c3ccccc3S(=O)(=O)N2C)s1
inactive: outcome [2] | outcome [3] | outcome [5] | outcome [6] | outcome [7]

OC(CCN1CCCCC1)(c1ccccc1)C1CC2C=CC1C2 (stereo not given)
inactive: outcome [2] | outcome [3] | Potency [4] | outcome [5] | outcome [6] | outcome [7]

Clc1cccc(Cl)c1NC1=NCCN1
inactive: outcome [3] | Potency [4] | outcome [5] | outcome [6] | outcome [7]

CC(=O)Oc1ccccc1C(=O)O
inactive: outcome [2] | outcome [3] | Potency [4] | outcome [5] | outcome [8] | outcome [10] | max response [9] -2.6% and -0.828% and 18.8% | outcome [6] | outcome [7]

O=C(O)COCCN1CCN(C(c2ccccc2)c2ccc(Cl)cc2)CC1 (stereo not given)
inactive: outcome [3] | Potency [4] | outcome [5] | outcome [6] | outcome [7]

Cc1[nH]c(=O)c(C#N)cc1-c1ccncc1
inactive: outcome [2] inactive; inhibitor; fitted 5.3582 uM | outcome [3] | Potency [4] | outcome [5] | outcome [8] | max response [9] 11.3% | outcome [6] | outcome [7]
